Measurements as given in PubChem BioAssay AID504339 (National Center for Advancing Translational Sciences (NCATS), 2011).
About 17,000 (4.4%) of roughly 390,000 compounds were called active. About 8% were inconclusive and are not listed. The call rests on the fitted dose curve; in most records, active means well fitted inhibition curve with a large enough effect; inconclusive means small, poorly fitted or top-dose-only effect; inactive means no such curve, though single readings can be large or run the other way. Shown is part of a subset that was picked to be rich in actives.

What follows are compounds tested against Lysine-specific demethylase 4A (Homo sapiens) (UniProt O75164) (assay: qHTS Assay for Inhibitors of JMJD2A-Tudor Domain). Conditions: AlphaScreen JMJD2A-Tudor / H3K4me3 peptide binding; series mostly up to 114 µM; activity change, negative = inhibition: at the top concentration.
Further: nearly all actives have a fitted effect of over 50% in size.
On the % scale 0 is the no-effect control and ±100 the full control effect; potency means the concentration at half of the fitted maximal effect.

Sequence of Lysine-specific demethylase 4A (Homo sapiens) (O75164 whole entry, looked up, the tested form may be a part): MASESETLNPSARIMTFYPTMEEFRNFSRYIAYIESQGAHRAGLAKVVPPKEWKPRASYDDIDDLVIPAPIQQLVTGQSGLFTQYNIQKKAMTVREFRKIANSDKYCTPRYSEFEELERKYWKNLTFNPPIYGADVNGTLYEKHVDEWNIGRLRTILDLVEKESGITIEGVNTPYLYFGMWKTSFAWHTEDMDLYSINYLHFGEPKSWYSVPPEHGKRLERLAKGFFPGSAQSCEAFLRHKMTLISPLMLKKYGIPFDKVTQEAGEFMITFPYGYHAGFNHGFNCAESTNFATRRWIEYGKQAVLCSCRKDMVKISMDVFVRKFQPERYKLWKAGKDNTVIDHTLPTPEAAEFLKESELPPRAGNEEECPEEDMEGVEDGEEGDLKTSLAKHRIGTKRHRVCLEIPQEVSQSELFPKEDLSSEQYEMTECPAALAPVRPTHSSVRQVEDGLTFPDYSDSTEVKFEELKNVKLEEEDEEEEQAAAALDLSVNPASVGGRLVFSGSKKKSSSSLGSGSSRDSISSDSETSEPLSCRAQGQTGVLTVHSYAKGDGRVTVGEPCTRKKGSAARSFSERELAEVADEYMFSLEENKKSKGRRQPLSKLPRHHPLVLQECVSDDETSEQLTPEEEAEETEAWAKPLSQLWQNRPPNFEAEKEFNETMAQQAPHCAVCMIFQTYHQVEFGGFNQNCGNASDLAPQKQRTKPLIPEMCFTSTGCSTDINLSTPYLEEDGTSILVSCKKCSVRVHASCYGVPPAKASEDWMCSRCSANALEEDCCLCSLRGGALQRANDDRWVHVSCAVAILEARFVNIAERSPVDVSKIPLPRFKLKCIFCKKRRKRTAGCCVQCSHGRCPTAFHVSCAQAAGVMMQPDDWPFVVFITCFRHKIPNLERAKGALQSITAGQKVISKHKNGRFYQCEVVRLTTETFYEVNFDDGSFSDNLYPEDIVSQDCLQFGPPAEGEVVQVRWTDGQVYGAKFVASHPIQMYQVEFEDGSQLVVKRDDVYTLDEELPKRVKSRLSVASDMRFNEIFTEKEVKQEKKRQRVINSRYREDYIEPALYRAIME

Row | SMILES | activity change, negative = inhibition | Potency
1 | Cn1c(=O)c(=O)n(C)c2cc(NC(=O)c3ccccc3Br)ccc21 | -0.685% (inactive) | 
2 | C/C(=N\Nc1cccc(C(=O)O)c1)c1ccc2c(c1)Nc1ccccc1S2 |  | 56.2 µM (active)
3 | CCOC(=O)C(NC(C)=O)C(=O)Nc1ccc(OC)cc1 (stereo not given) | -15.2% (inactive) | 
4 | COc1ccc(CC(=O)NCC(=O)N/N=C/c2cc(Br)ccc2OC)cc1 | -17.2% (inactive) | 
5 | N#C/C(=C\c1ccccc1F)c1nc2ccccc2c(=O)[nH]1 | -15.7% (inactive) | 
6 | CCOc1ccc(S(=O)(=O)NCCCn2ccnc2)cc1NC(C)=O | -4.83% (inactive) | 
7 | COc1ccc(N2CCN(C3=NS(=O)(=O)C(c4cccc(Br)c4)=C3C)CC2)cc1 | -12.9% (inactive) | 
8 | N#Cc1ccc(OC2=NS(=O)(=O)c3ccccc32)cc1 | -12.8% (inactive) | 
9 | CC(=O)c1c(C)[nH]c(=S)c(C#N)c1-c1ccc(F)cc1 |  | 5.62 µM (active)
10 | O=[N+]([O-])c1ccccc1OCCCCN1CCCCC1 | -20.3% (inactive) | 
11 | COc1ccc(S(=O)(=O)c2c(Nc3cccc(Cl)c3)sc(C(=O)c3ccccc3)c2N)cc1 | -24.2% (inactive) | 
12 | CC(=O)c1ccc(NS(=O)(=O)c2ccc(-c3cc(C)no3)s2)cc1 | -20.1% (inactive) | 
13 | Cc1nnc(OCC(=O)NCCC2=CCCCC2)c2ccccc12 | -1.23% (inactive) | 
14 | O=C(NC1CC(=O)N(c2ccc(F)cc2)C1)C1CCCCC1 (stereo not given) | -5.84% (inactive) | 
15 | C/C(=N/NC(=O)CC(=O)N/N=C(\C)c1ccc([N+](=O)[O-])cc1)c1ccc([N+](=O)[O-])cc1 | -23.1% (inactive) | 
16 | CCCNC(=O)C1CCN(c2nc3ccc(C)cc3[nH]2)CC1 | -13% (inactive) | 
17 | CCC(=C/c1sc2ccc3ccccc3c2[n+]1C)/C=C1\Sc2ccc3ccccc3c2N1C |  | 50.1 µM (active)
18 | COc1ccc(OC)c(CN2CCN(C(=O)CNC(=O)c3cc(C)cc(C)c3)CC2)c1 | -18.2% (inactive) | 
19 | Cc1csc2nc(COC(=O)c3ccc(NC(=O)COc4ccccc4F)cc3)cc(=O)n12 | 8.61% (inactive) | 
20 | Cc1ccc(OCC(=O)Nc2ccc(OCc3cc(=O)n4c(C)csc4n3)cc2)cc1C | -23.8% (inactive) | 
21 | CC(C)C12CN3CC(C(C)C)(CN(C1)C3c1ccc(OCc3ccccc3)cc1)C2=O (stereo not given) | -19.2% (inactive) | 
22 | COc1ccc(OC)c(NC(=O)Cn2c(=O)n(Cc3ccccc3)c(=O)c3ccccc32)c1 | -19.8% (inactive) | 
23 | COc1ccc(-c2c(C)c3ccc(O)c(CN4CCN(C)CC4)c3oc2=O)cc1OC | -13.6% (inactive) | 
24 | C[C@@H]1O[C@@H](OC[C@H]2O[C@@H](Oc3c(-c4ccc(O)cc4)oc4cc(O)cc(O)c4c3=O)[C@H](O)[C@@H](O)[C@@H]2O)[C@H](O)[C@H](O)[C@H]1O | -18.4% (inactive) | 
25 | O=C(Oc1ccc(-c2nc(-c3ccccn3)no2)cc1)c1ccccc1 | -11% (inactive) | 

Row | SMILES | activity change, negative = inhibition | Potency
26 | CCCCOc1ccc(C(=O)Nc2cccc(-c3nc4ccccc4o3)c2C)cc1 | -13.1% (inactive) | 
27 | COc1ccc(NC(=O)N2CCCn3nc(C)cc32)cc1OC | -11% (inactive) | 
28 | COc1cc2c(=O)c(S(=O)(=O)c3ccc(C(C)C)cc3)cn(Cc3ccccc3C)c2cc1OC | -26.8% (inactive) | 
29 | Clc1ccc(CN2CCCCCC2)cc1Cl |  | 3.98 µM (active)
30 | Cc1cc(C)n(-c2nc(C(F)(F)F)nc3ccccc23)n1 | -5.54% (inactive) | 
31 | O=C(O)c1ccc(Cn2c(SCc3ccc(F)cc3)nc3ccncc32)cc1 | 7.64% (inactive) | 
32 | Cc1cccc(N2CCN(C(c3ccccc3)c3nnnn3CC3CCCO3)CC2)c1C (stereo not given) | -8.9% [at 11.4 µM] (inactive) | 
33 | COc1ccc2ncc3c(-c4ccc(C)c(C)c4)nn(CC(=O)NC4CCCC4)c3c2c1 | -12.3% (inactive) | 
34 | O=C(CN1CCN(Cc2ccccc2)CC1)Nc1ccc(F)c(F)c1 |  | 6.31 µM (active)
35 | CCOc1cccc(/C=N/NC(=S)NCCN2CCOCC2)c1O |  | 56.2 µM (active)
36 | Cc1ccc(OCCCC(=O)N2CCOCC2)c(C)c1 | 6.76% (inactive) | 
37 | S=C(NNC(=S)NC1CC2C=CC1C2)NC1CC2C=CC1C2 (stereo not given) |  | 3.16 µM (active)
38 | Cc1ccc(N=C2NC(=O)/C(=C/C=C/c3ccco3)S2)cc1C |  | 39.8 µM (active)
39 | COc1cc(OC)cc(C(=O)Nc2cc3nn(-c4ccccc4)nc3cc2Cl)c1 | -5.6% (inactive) | 
40 | O=C(Nc1cc(C(F)(F)F)ccc1Cl)c1cc2nc(-c3ccc4c(c3)OCO4)cc(C(F)(F)F)n2n1 | 0% (inactive) | 
41 | COc1cc(C(=O)N2CCC(c3ccncc3)CC2)cc(OC)c1OC | 8.67% (inactive) | 
42 | C=CS(=O)c1sc(Cl)c(N2CCOCC2)c1[N+](=O)[O-] (stereo not given) |  | 50.1 µM (active)
43 | Cc1ccc(Cn2c(CCCNC(=O)C3CCCCC3)nc3ccccc32)cc1 | -22.5% (inactive) | 
44 | COc1ccc(/C=C/C(=O)NC(=S)N2CCCC(C(N)=O)C2)cc1 (stereo not given) | -11% (inactive) | 
45 | COc1ccc(C2CC(=O)Oc3ccc(C(C)(C)C)cc32)cc1 (stereo not given) | 17.9% (inactive) | 
46 | O=C(NCCS(=O)(=O)N1CCN(c2ccc(F)cc2)CC1)c1ccccc1Br | -16.6% (inactive) | 
47 | CCCc1cc(=O)oc2c(C)c(O)c(CN3CCCCC3)cc12 | -15.6% (inactive) | 
48 | COc1cccc(/C=N/Nc2ccc(S(=O)(=O)Nc3ccccc3C(=O)O)cc2[N+](=O)[O-])c1O |  | 44.7 µM (active)
49 | Cc1cccc(C(=O)Nc2ccc(S(=O)(=O)N3CCCCC3c3cccnc3)cc2)c1 (stereo not given) | -14.2% (inactive) | 
50 | CCOC(=O)c1cccc(NC(=O)c2ccc(F)cc2F)c1 | -3.6% (inactive) | 

Row | SMILES | activity change, negative = inhibition | Potency
51 | COc1ccc(NC(=O)CCc2nnc3n(CC(C)C)c(=O)c4ccccc4n23)cc1OC | -24.4% (inactive) | 
52 | CCOC(=O)C1CCCCN1Cc1ccc(OC)c(OC)c1OC (stereo not given) |  | 2.24 µM (active)
53 | Cc1cc(C)cc(NC(=O)CSc2nc3nccnc3c(=O)n2CCc2c[nH]c3ccccc23)c1 | -13.2% (inactive) | 
54 | CCOc1ccc(NC(=O)C(CC(C)C)N2Cc3ccccc3C2=O)cc1 (stereo not given) | 0% (inactive) | 
55 | CCn1c2ccccc2c2nnc(SCC(=O)O)nc21 | -18.6% (inactive) | 
56 | CCc1ccc(Sc2cc(C(=O)NCCCOC(C)C)c3ccccc3n2)cc1 | 15.6% (inactive) | 
57 | CCN(C(=O)CSc1nnc(C)n2c1cc1occc12)c1ccccc1 | -21.2% (inactive) | 
58 | Cc1ccc(S(=O)(=O)NCCCn2ccnc2)cc1C(=O)NC(C)C | -4.42% (inactive) | 
59 | CC1CCN(S(=O)(=O)c2nnc(NC(=O)COc3ccccc3F)s2)CC1 | -9.72% (inactive) | 
60 | COc1ccc(OC)c(-c2noc(N3CCN(c4cc(Cl)ccc4C)CC3)n2)c1 | -28.1% (inactive) | 
61 | O=C(NCc1ccc2c(c1)CCN2C(=O)c1ccccc1)c1ccccc1 | -5% (inactive) | 
62 | COC(=O)c1ccccc1NC(=O)C(Cc1ccccc1)N1Cc2ccccc2C1=O (stereo not given) | -12.9% (inactive) | 
63 | CCS(=O)(=O)N1CCC(n2c(C)nc3cccnc32)CC1 | -7.47% (inactive) | 
64 | CCc1nc2onc(C)c2c(=O)n1CC(=O)O | -23.5% (inactive) | 
65 | O=C(CN1CCN(Cc2ccc(Cl)cc2)C1=O)NCc1ccc(F)cc1 | -17% (inactive) | 
66 | COc1cc(C)c(S(=O)(=O)N2CCOCC2)c(C)c1C | 0% (inactive) | 
67 | CCOC(=O)N1CCN(C(c2cccnc2)c2ccc3cccnc3c2O)CC1 (stereo not given) |  | 17.8 µM (active)
68 | CCOC(=O)c1ccc(NC2Nc3cc(C)nn3S2)cc1 (stereo not given) | -23.3% (inactive) | 
69 | O=C(Cc1ccc(Cl)cc1)c1ccccc1 | 6.9% (inactive) | 
70 | Cc1ccc(OCCCCN2CCCCC2)c(Br)c1 |  | 0.794 µM (active)
71 | Cn1nc(-c2ccccc2)c2cc([N+](=O)[O-])ccc21 | -20.8% (inactive) | 
72 | Cc1oc2ncnc(N3CCOCC3)c2c1C(=O)NCCc1ccccc1 | 8.74% (inactive) | 
73 | Clc1c(OCCCn2ccnc2)ccc2ccccc12 |  | 56.2 µM (active)
74 | CCN(CCCNC(=O)Cn1ncc2c3ccccc3n(C)c2c1=O)Cc1ccccc1 | -12.1% (inactive) | 
75 | Cc1ccc(NC(=O)Cn2cnc3nc4c(cc3c2=O)CCCC4)cc1Cl | 4.15% (inactive) | 

Row | SMILES | activity change, negative = inhibition | Potency
76 | CCC1CCCCN1Cc1c(O)ccc2c(=O)c(Oc3ccccc3Cl)c(C(F)(F)F)oc12 (stereo not given) | -3.78% (inactive) | 
77 | CCOC(=O)c1ccc(-c2ccc(/C=C(\C#N)C(=O)Nc3ccc(C)cc3)o2)cc1 | -26.2% (inactive) | 
78 | CCCOc1ccc(C2c3c(-c4ccccc4O)n[nH]c3C(=O)N2Cc2cccnc2)cc1 (stereo not given) | -21.1% (inactive) | 
79 | CSCCC(C(=O)NC1=NCCS1)N1C(=O)c2ccccc2C1=O (stereo not given) |  | 79.4 µM (active)
80 | c1ccc(-c2nnc3n2NC(c2ccc4c(c2)OCO4)S3)cc1 (stereo not given) |  | 22.4 µM (active)
81 | Cc1nnc(NCc2ccccc2)c2c1nnn2Cc1ccc(F)cc1 | -13.8% (inactive) | 
82 | Nc1ccc2[nH]c(=S)sc2c1 |  | 3.55 µM (active)
83 | O=S(=O)(Nc1ccc(O)c2ccccc12)c1ccc(OC(F)(F)F)cc1 |  | 50.1 µM (active)
84 | Cc1nc(SCC(=O)N2CCN(c3ccccc3)CC2)[nH]c(=O)c1C | -9.03% (inactive) | 
85 | CC1CN(C(=O)N2CCC(C(=O)NCc3ccco3)CC2)c2cc(Cl)ccc2O1 (stereo not given) | -20.1% (inactive) | 
86 | c1ccc2c(C[n+]3csc4ccccc43)cccc2c1 |  | 17.8 µM (active)
87 | CC1CCN(c2ccc(C(=O)Nc3nnc(C4CC4)s3)cc2[N+](=O)[O-])CC1 | -29.4% (inactive) | 
88 | COc1ccc(N2CCN(C(=O)C3CCN(C(=O)c4ccccc4Cl)CC3)CC2)cc1 | -15.7% (inactive) | 
89 | Cc1ccc(C)c(N2CCN(C(=O)Cc3c(C(=O)O)c(C)cn3C)CC2)c1 | -20.3% (inactive) | 
90 | CCOc1cc(/C=C2\C(=N)N3N=C(C)SC3=NC2=O)ccc1OCCOc1ccccc1 | -0.685% (inactive) | 
91 | Nn1c(SCC(=O)Nc2nccs2)nnc1-c1ccco1 | -21.4% (inactive) | 
92 | CCc1nnc(NC(=O)C2CC(=O)N(c3ccc4c(c3)OCCO4)C2)s1 (stereo not given) |  | 25.1 µM (active)
93 | CCN(C(=O)Cn1cc(S(=O)(=O)N2CCN(c3ccccc3F)CC2)c2ccccc2c1=O)c1ccc(C)c(C)c1 | -16.1% (inactive) | 
94 | Cc1ccccc1CNC(=O)C(=O)NCC(c1cccs1)S(=O)(=O)c1cccs1 (stereo not given) | -14.3% (inactive) | 
95 | CCn1cc(C(=O)OCC(=O)Nc2cc(C)cc(C)c2)c(=O)c2ccc(C)nc21 | -10.6% (inactive) | 
96 | Cc1cc2nc(-c3ccc(NC(=O)c4cc5ccccc5o4)cc3)oc2cc1C | -8.17% (inactive) | 
97 | COC(=O)c1cnc(Nc2cc(C)ccc2OC)c2ccccc12 | 61.9% (inactive) | 
98 | COc1ccc(C(CCN2CCOCC2)c2c(OC)cc(OC)c3c2OC(=O)CC3c2ccc(OC)cc2)cc1 (stereo not given) |  | 35.5 µM (active)
99 | Cc1ccc(Cl)cc1NC(=O)CSc1nc2ccccc2nc1Cc1ccccc1 | -0.649% (inactive) | 
100 | COc1cccc(C(=O)NC2CCN(C#N)CC2)c1 | -17.8% (inactive) | 
